Tested on: T1, LOC_OS06G22820-cb001
T1 sequence (whole entry): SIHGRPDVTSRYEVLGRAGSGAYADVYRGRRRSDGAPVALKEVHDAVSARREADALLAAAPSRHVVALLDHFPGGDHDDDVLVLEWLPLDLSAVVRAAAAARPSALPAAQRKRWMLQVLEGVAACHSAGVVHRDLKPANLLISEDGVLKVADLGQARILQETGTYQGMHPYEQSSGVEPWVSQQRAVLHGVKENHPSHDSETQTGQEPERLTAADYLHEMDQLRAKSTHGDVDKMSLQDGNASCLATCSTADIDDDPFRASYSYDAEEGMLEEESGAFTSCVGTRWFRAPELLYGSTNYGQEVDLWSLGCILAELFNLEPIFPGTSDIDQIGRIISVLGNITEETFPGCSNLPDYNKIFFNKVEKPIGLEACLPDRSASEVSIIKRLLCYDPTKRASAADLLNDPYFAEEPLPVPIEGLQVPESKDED
Experiment: thermal shift delta Tm vs DMSO control; higher = stronger stabilization (binding)
Conditions: 12.5 µM; protein concentration 2 µM
Procedure, shortened: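 The melting temperature shift given here is a triplicate mean, measured against protein that received only DMSO. Melting temperatures came from Boltzmann fits of differential scanning fluorimetry data on E. coli-expressed, purified rice kinase domain constructs. Each 19.5 μl well contained 2 μM kinase, 100 mM potassium phosphate pH 7.5, 150 mM NaCl, 10% glycerol, 5 × SYPRO Orange and compound in DMSO. Plates were scanned from 25°C to 95°C at 0.05°C/s.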

SMILES | thermal shift delta Tm [°C]
O=C1NC(=O)C(c2ccccc2[N+](=O)[O-])=C1Nc1ccc(O)c(Cl)c1 | 0.75
CCOc1cc2ncc(C#N)c(Nc3ccc(OCc4ccccn4)c(Cl)c3)c2cc1NC(=O)/C=C/CN(C)C [Neratinib (HKI-272)] | 0.9
CCCS(=O)(=O)Nc1ccc(F)c(C(=O)c2c[nH]c3ncc(-c4ccc(Cl)cc4)cc23)c1F [Vemurafenib (PLX4032, RG7204)] | 1.99
Cc1cn(-c2cc(NC(=O)c3ccc(C)c(Nc4nccc(-c5cnccn5)n4)c3)cc(C(F)(F)F)c2)cn1 [Radotinib] | 0.69
OC(c1cc(-c2ccc(Cl)cc2)nc2ccccc12)C1CCCCN1 (stereo not drawn) [Vacquinol-1] | 0.46
Cc1cc(CS(=O)(=O)c2ccccc2)cc(OCc2ccc(CN3CCC[C@@H]3CO)cc2)c1 | 0.68
Clc1ccc(Nc2nnc(Cc3ccncc3)c3ccccc23)cc1 [Vatalanib (PTK787) 2HCl] | 0.55
CN1CCN(c2ccc(Nc3cc(-c4cccc(-n5ccc6cc(C7CC7)cc(F)c6c5=O)c4CO)cn(C)c3=O)nc2)CC1 | 0.59
O=C1NC(=O)[C@@H](c2cn3c4c(cccc24)CCC3)[C@@H]1c1c[nH]c2ccccc12 [Tivantinib (ARQ 197)] | 0.65
COc1cc(-c2cc(-c3ccc(N4CCNCC4)cc3)cnc2C)cc(OC)c1OC | 0.21
Cn1ncc(Cl)c1-c1cc(C(=O)N[C@H](CN)Cc2ccc(F)c(F)c2)oc1Cl | 0.82
C[C@H](Nc1ncnc2nc[nH]c12)c1cc2cccc(Cl)c2c(=O)n1-c1ccccc1 [Duvelisib (IPI-145, INK1197)] | 0.69
COc1cc2ncnc(Nc3ccc(F)c(Cl)c3)c2cc1OCCCN1CCOCC1 [Gefitinib (ZD1839)] | 0.63
C[C@@H](N)c1ccc(C(=O)Nc2ccnc3[nH]ccc23)cc1 | 0.59
Cc1ccc(C(=O)Nc2cccc(C(F)(F)F)c2)cc1Nc1nc(-c2cccnc2)nc2c1cnn2C | 0.98
O=C1NC(=O)/C(=C/c2ccc3nccc(-c4ccncc4)c3c2)S1 | 0.22
Oc1c2ccccc2c2c3c(cccc13)N=N2 | 0.87
C=CC(=O)Nc1ccc2ncnc(Nc3cccc(Br)c3)c2c1 | 0.64
COc1cc2nccc(Oc3ccc(NC(=O)NC4CC4)c(Cl)c3)c2cc1C(N)=O [Lenvatinib (E7080)] | 0.98

SMILES | thermal shift delta Tm [°C]
CN1CCCN(C(=O)c2cccc(-c3ccc(/C=C4/C(=O)Nc5ccc(Cl)cc54)o3)c2)CC1 | 0.37
CCc1cnn2c(NCc3ccc[n+]([O-])c3)cc(N3CCCC[C@H]3CCO)nc12 | 0.41
O=C(Nc1ccc(OC(F)(F)F)cc1)c1sccc1NCc1ccnc2ccccc12 | 0.92
CCOC(=O)c1cnc2ccc(-c3cncc(NS(=O)(=O)c4ccccc4)c3)cn12 | 0.38
CCCNC(=O)Nc1ccc(Oc2ncnc3cc(OC)c(OC)cc23)cc1Cl | 0.78
Cc1cc(Nc2ncnc3ccc(-c4ccc(CNCCS(C)(=O)=O)o4)cc23)ccc1Oc1ccn2ncnc2c1 [HER2-Inhibitor-1] | 0.78
COc1cc2c(Oc3ccc(NC(=O)C4(C(=O)Nc5ccc(F)cc5)CC4)cc3F)ccnc2cc1OCCCN1CCOCC1 | 0.8
Cn1cc(-c2ccc3c(c2)CCN3C(=O)Cc2cccc(C(F)(F)F)c2)c2c(N)ncnc21 | 0.97
O=C(c1ccc(Nc2nccc(-c3cc4ccccc4s3)n2)cc1)N1CCC(N2CCCC2)CC1 [IKK-16 (IKK Inhibitor VII)] | 0.14
Cc1cc(NC(=O)c2cccc(NC(=O)/C=C/CN(C)C)c2)ccc1Nc1nccc(-c2cccnc2)n1 | 1.05
CC(C)[C@H](CO)Nc1nc(Nc2cccc(Cl)c2)c2ncn(C(C)C)c2n1 [Purvalanol A] | 0.25
C=CC(=O)Nc1cccc(Nc2nc(Nc3ccc(OCCOC)cc3)ncc2F)c1 | 0.96
Cc1c(C(=O)Nc2ccc(Oc3ccnc4[nH]cc(-c5ccccc5)c34)c(F)c2)c(=O)n(-c2ccc(F)cc2)n1C | 0.86
COc1cc(Nc2ncc(F)c(Nc3ccc4c(n3)N(COP(=O)(O)O)C(=O)C(C)(C)O4)n2)cc(OC)c1OC [Fostamatinib (R788)] | 0.25
CC(C)c1c2cc(-c3ccnc(NC4CCC(NC5CCOCC5)CC4)n3)ccc2nn1C (stereo not drawn) | 0.19
Cc1nc2ccc(-n3ncc(C(=O)c4cc5ccccc5[nH]4)c3N)cc2[nH]1 | 0.56
COc1cc2ncnc(Sc3nnc(C)s3)c2cc1OC | 0.32
CCOc1cn(-c2ccc(F)cc2C)nc1C(=O)Nc1ccc(Oc2ccnc3cc(OC)c(OC)cc23)c(F)c1 | 0.19
COc1ccc([C@@H]2OC[C@H]3[C@@H]2CO[C@@H]3c2ccc(O[C@@H]3O[C@H](CO)[C@@H](O)[C@H](O)[C@H]3O)c(OC)c2)cc1OC [Forsythin] | 0.41
